Data as given in PubChem BioAssay AID1479148 (National Center for Advancing Translational Sciences (NCATS), 2020).
Records with an inconclusive call do not appear. Calls of active or inactive are those of the source. Calls follow the shape of the full dose curve.

Test: Confirmatory qHTS for inhibitors of SARS-S pseudo-typed particle cell entry
Conditions: SARS-S pseudotyped particle cell entry, reporter luminescence; series mostly up to 57.1 µM

SMILES	Potency
CN[C@H]1CC[C@@H](c2ccc(Cl)c(Cl)c2)c2ccccc21	19.2 µM (active)
CC(C)C[C@H](NC(=O)[C@H](CCc1ccccc1)NC(=O)CN1CCOCC1)C(=O)N[C@@H](Cc1ccccc1)C(=O)N[C@@H](CC(C)C)C(=O)[C@@]1(C)CO1	0.681 µM (active)
CCn1cc(C(=O)O)c(=O)c2cc(F)c(N3CCNC(C)C3)c(F)c21 (stereo not drawn)	inactive
COC(=O)C1=C(C)NC(C)=C(C(=O)OCC(C)C)C1c1ccccc1[N+](=O)[O-] (stereo not drawn)	19.2 µM (active)
CN1CCCCC1CCN1c2ccccc2Sc2ccc(S(C)=O)cc21 (stereo not drawn)	27.1 µM (active)
C[C@@H]1CCO[C@H]2Cn3cc(C(=O)NCc4ccc(F)cc4F)c(=O)c(O)c3C(=O)N12	0.0096 µM (active)
CC(C)OC(=O)[C@H](C)N[P@](=O)(CO[C@H](C)Cn1cnc2c(N)ncnc21)Oc1ccccc1	0.171 µM (active)
CN(C)CC/C=C1\c2ccccc2Sc2ccc(Cl)cc21	21.5 µM (active)
COc1cc(NS(C)(=O)=O)ccc1Nc1c2ccccc2nc2ccccc12	0.961 µM (active)
CN1CCC(=C2c3ccccc3CCc3sccc32)CC1	27.1 µM (active)
CO[C@@]12[C@H](COC(N)=O)C3=C(C(=O)C(C)=C(N)C3=O)N1C[C@@H]1N[C@@H]12	6.07 µM (active)
COc1cccc2c1C(=O)c1c(O)c3c(c(O)c1C2=O)C[C@@](O)(C(=O)CO)CC3OC1CC(N2CCOC(OC)C2)C(O)C(C)O1 (stereo partly drawn)	0.0961 µM (active)
NCCNc1ccc(NCCN)c2c1C(=O)c1ccncc1C2=O	0.857 µM (active)
CC(=O)Oc1ccccc1C(=O)Nc1ncc([N+](=O)[O-])s1	12.1 µM (active)
O=C1c2c(O)ccc(O)c2C(=O)c2c(NCCNCCO)ccc(NCCNCCO)c21	0.121 µM (active)
c1ccc2c(c1)Sc1ccccc1N2CC1CN2CCC1CC2 (stereo not drawn)	27.1 µM (active)
CCN(CC)CCNC(=O)c1c(C)[nH]c(/C=C2\C(=O)Nc3ccc(F)cc32)c1C	6.07 µM (active)

SMILES	Potency
Cc1cn([C@H]2C[C@H](N=[N+]=[N-])[C@@H](CO)O2)c(=O)[nH]c1=O	0.271 µM (active)
CCCCCCCCCCCC[n+]1ccc2ccccc2c1	3.83 µM (active)
CC[C@@]1(O)C(=O)OCc2c1cc1n(c2=O)Cc2cc3c(CN(C)C)c(O)ccc3nc2-1	0.764 µM (active)
CN1CCN(CCC=C2c3ccccc3Sc3ccc(S(=O)(=O)N(C)C)cc32)CC1	6.07 µM (active)
CC(C)(C)C(=O)OCOP(=O)(COCCn1cnc2c(N)ncnc21)OCOC(=O)C(C)(C)C	0.0383 µM (active)
O=c1c(C2CC(c3ccc(-c4ccc(Br)cc4)cc3)Cc3ccccc32)c(O)sc2ccccc12 (stereo not drawn)	13.6 µM (active)
CC(=O)[C@]1(O)Cc2c(O)c3c(c(O)c2[C@@H](O[C@H]2C[C@H](N)[C@H](O)[C@H](C)O2)C1)C(=O)c1ccccc1C3=O	6.07 µM (active)
Cc1oncc1C(=O)Nc1ccc(C(F)(F)F)cc1	inactive
CNC(=O)c1cc(Oc2ccc(NC(=O)Nc3ccc(Cl)c(C(F)(F)F)c3)c(F)c2)ccn1	8.57 µM (active)
Nc1ccn([C@@H]2O[C@H](CO)[C@@H](O)C2(F)F)c(=O)n1	0.192 µM (active)
CN(C)[C@@H](CCOc1cccc2ccccc12)c1ccccc1	6.81 µM (active)
CCCCCCCCCCCCCC[n+]1ccc(C)cc1	3.83 µM (active)
C[C@]12CC[C@H](O)C[C@H]1CCC1C2CC[C@]2(C)[C@@H](c3ccc(=O)oc3)C[C@H]3O[C@]132 (stereo partly drawn)	5.41 µM (active)
O=c1ccc2ccccc2o1	inactive
CC(C)(C)NC(=O)[C@H]1CC[C@H]2[C@@H]3CC[C@H]4NC(=O)C=C[C@]4(C)[C@H]3CC[C@]12C	inactive
CCN(CC)Cc1cc(Nc2ccnc3cc(Cl)ccc23)ccc1O	8.57 µM (active)
